“And” between values parts separate entries of the source, which are not always exact repeats. Equal entries are not always repeated. Records with an inconclusive call do not appear. The source made the active and inactive calls. The call rests on the fitted dose curve; in most records, active means well fitted inhibition curve with a large enough effect; inconclusive means small, poorly fitted or top-dose-only effect; inactive means flat fitted curve, though single readings scatter.
How the values were obtained:
Assay in all cases: qHTS profiling for inhibitors of Plasmodium falciparum proliferation (AID 504749); further: nearly all actives have a fitted effect of over 60% in size
Conditions in all cases: P. falciparum in erythrocytes, SYBR Green DNA, 72 h; series mostly up to 28.7 µM
DIV30 = system: DIV30
In short: (§1)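 SYBR Green fluorescence of parasite DNA, read after lysis and overnight dark incubation, measured growth over 72 h in erythrocyte culture at 0.3% parasitemia and 2.5% hematocrit. Data normalised to DMSO and 0.29 uM artemisinin, with plate-drift correction.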

Dd2 = system: Dd2
In short: as §1

ECU = system: ECU
In short: as §1

FAB9 = system: FAB9
In short: as §1

GB4 = system: GB4
In short: as §1

HB3 = system: HB3
In short: as §1

JCK = system: JCK
In short: as §1

N140 = system: N140
In short: as §1

P93_24 = system: P93_24
In short: as §1

P94_40 = system: P94_40
In short: as §1

PAD = system: PAD
In short: as §1

PC15 = system: PC15
In short: as §1

PC26 = system: PC26
In short: as §1

PC49 = system: PC49
In short: as §1

SC27B = system: SC27B
In short: as §1

TAB109 = system: TAB109
In short: as §1

TAB113 = system: TAB113
In short: as §1

TAB165 = system: TAB165
In short: as §1

ICS = system: ICS
In short: as §1

W2 = system: W2
In short: as §1

Measured: Potency
Potency means the concentration at half of the fitted maximal effect.

CCCCCCCCCC(=O)O[C@H]1CC[C@H]2[C@@H]3CCC4=CC(=O)CC[C@]4(C)[C@H]3CC[C@]12C
not listed: ICS | W2
inactive: all other assays above

COC([CH2][Hg])CNC(=O)c1ccccc1OCC(=O)O (stereo not drawn)
not listed: TAB109
inactive: all other assays above

CC(C)CCON=O
inactive: all assays above

CCC(N)Cc1c[nH]c2ccccc12 (stereo not drawn)
inactive: all assays above

CC(=O)OC1CN2CCC1CC2 (stereo not drawn)
inactive: all assays above

ClC(Cl)(Cl)Cl
inactive: all assays above

[Cl-].[Cl-].[Hg+2]
active: DIV30 15.1 µM | Dd2 12.6 µM | ECU 6.31 µM | FAB9 7.08 µM | GB4 4.78 µM | ICS 12.6 µM | N140 10 µM | PAD 7.08 µM | W2 9.53 µM
inactive: HB3

C[N+]1(C)CCCCC1COC(=O)C(O)(c1ccccc1)c1ccccc1 (stereo not drawn)
not listed: P93_24 | P94_40 | W2
inactive: all other assays above

O=C1CN=C(c2ccccc2)c2cc(Cl)ccc2N1CC1CC1
not listed: ICS | W2
inactive: all other assays above

CC(N)Cc1ccc(O)cc1 (stereo not drawn)
inactive: all assays above

CCCCCl
not listed: JCK | PC26 | W2
inactive: all other assays above

O=C(O)C(Cl)(Cl)Cl
inactive: all assays above

CCC1(C)CC(=O)NC(=O)C1
inactive: all assays above

C=CCN(C1=NCCN1)c1c(Cl)cccc1Cl
inactive: all assays above

O=CC=O
inactive: all assays above

O=C(CCl)c1ccc(Oc2ccc(C(=O)CCl)cc2)cc1
inactive: all assays above

CCON=O
inactive: all assays above

ClC1C(Cl)C(Cl)C(Cl)C(Cl)C1Cl (stereo not drawn)
inactive: all assays above

C[N+]1(C)C2CCC1CC(OC(=O)c1c[nH]c3ccccc13)C2 (stereo not drawn)
inactive: all assays above

C[CH2][Hg][S]c1ccccc1C(=O)O
active: DIV30 4.26 µM | Dd2 2.24 µM | ECU 3.16 µM | FAB9 5.62 µM | GB4 1.69 µM | HB3 2.24 µM | ICS 1.26 µM | JCK 10 µM | N140 2.24 µM | P93_24 2.82 µM | P94_40 3.16 µM | PAD 2.82 µM | PC15 4.47 µM | PC26 3.79 µM | PC49 2.24 µM | SC27B 3.98 µM | TAB109 2.51 µM | TAB113 3.16 µM | TAB165 2.24 µM | W2 2.13 µM

CNC(C)C(O)c1ccc(O)cc1 (stereo not drawn)
inactive: all assays above

CN1[C@@H]2CC[C@H]1CC(OC1c3ccccc3CCc3ccccc31)C2 (stereo partly drawn)
inactive: DIV30 | FAB9 | HB3 | JCK | PC15 | PC49 | TAB113
active: ECU 3.55 µM | P93_24 3.98 µM | TAB165 3.98 µM | W2 2.28 µM

CCNC(C)Cc1cccc(C(F)(F)F)c1 (stereo not drawn)
not listed: ECU | GB4 | W2
inactive: all other assays above

CCCC(=O)OC(C(Cl)(Cl)Cl)P(=O)(OC)OC (stereo not drawn)
not listed: P93_24 | P94_40 | PC15 | PC26 | ICS | W2
inactive: all other assays above

OC(c1ccccc1)(c1ccccc1)C1CN2CCC1CC2 (stereo not drawn)
inactive: FAB9 | HB3 | JCK | N140 | P93_24 | P94_40 | SC27B | TAB113 | TAB165
active: PC49 1 µM

N#CN
not listed: DIV30
inactive: all other assays above

COc1ccc2c(c1OC)C(=O)OC2C1c2cc3c(cc2CCN1C)OCO3 (stereo not drawn)
not listed: DIV30 | GB4 | PC26 | W2
inactive: all other assays above

CC(C)(C)c1cc(O)ccc1O
active: DIV30 9.53 µM | Dd2 4.47 µM | ECU 7.94 µM | GB4 3.79 µM and 12 µM | HB3 10 µM | ICS 3.16 µM and 2 µM | N140 11.2 µM | P93_24 11.2 µM and 8.91 µM | P94_40 7.08 µM and 12.6 µM | PAD 11.2 µM | PC15 11.2 µM | PC26 12 µM | SC27B 7.94 µM | TAB109 4.47 µM | TAB113 12.6 µM | TAB165 10 µM | W2 1.69 µM and 4.26 µM
